ELG1 repair inh: qHTS screen for small molecules that inhibit ELG1-dependent DNA repair in human embryonic kidney (HEK293T) cells expressing luciferase-tagged ELG1; Potency, µM (titrated, usually from 46.1 µM), for inactives: top-dose activity change, negative = inhibition, usual class: inhibitors; 330,000 tested, 2.3% active; HEK293T ELG1-luciferase reporter, luminescence, 16 h; DNA damage induced by 5-fluorouridine; note: % is set by controls: 0 for no effect and ±100 for the full control effect; nearly all actives have a fitted effect of over 55% in size
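Luminescence from the luciferase reporter, measured 30 min after ONE-Glo reagent at room temperature, was the read-out. Beforehand, 2,000 cells per well were exposed for 16 hr at 37 °C to 5-fluorouridine together with compound or vehicle.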
Rab9 promoter act: qHTS Assay for Rab9 Promoter Activators; Huh7 Rab9 promoter-luciferase reporter, luminescence, 24 h; Potency, µM (doses to about 9.22 µM), for inactives: at the highest dose activation, negative = inhibition, actives largely listed as activators; 320,000 tested, 2.8% active; AID 485297, 2010; note: % of control where 0% means no effect; nearly all actives have a fitted effect of over 60% in size
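Measured in stably transfected Huh7 cells bearing a Rab9 promoter–luciferase construct: 24 h compound treatment at 37 °C, followed by luminescence detection.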
SMN2 splice up: qHTS Assay for Enhancers of SMN2 Splice Variant Expression; HEK293 SMN2-luciferase splicing reporter, luminescence, 30-36 h; Potency, µM (doses to about 46.1 µM), without a hit: at the highest dose activity change, positive = activation, most hits filed as activators; 210,000 tested, 2.8% active; note: % of control where 0% means no effect; nearly all actives have a fitted effect of over 55% in size
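HEK293 cells carry an SMN2 […]–luciferase reporter in which exon 7 inclusion puts luciferase in frame. Cells were plated 10-12 h before compound addition, then incubated 30-36 h at 37C. ONE-Glo luminescence was read; sodium butyrate at 4.5 mM final served as control.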
NPC1 prom act: qHTS Assay for NPC1 Promoter Activators; 320,000 tested, 2.4% active; Potency, µM (titrated, usually from 9.22 µM), for the others: top-dose activation, usual class: activators; Huh7 NPC1 promoter luciferase reporter, 24 h; note: % of control where 0% means no effect; nearly all actives have a fitted effect of over 60% in size
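Stable NPC1-promoter luciferase Huh7 line; cpd (DMSO) 24 h, 37 °C, 5% CO2; Amplite luciferase reagent 10 min RT; luminescence readout. qHTS format.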
FLuc counter: qHTS profiling assay for firefly luciferase inhibitor/activator using purifed enzyme and Km concentrations of substrates (counterscreen for miR-21 project). Luciferin 4-monooxygenase (Photinus pyralis), P08659. purified FLuc, Km substrates, luminescence inhibition. Potency, µM (series often up to 57.5 µM), for the others: at the highest dose activity change, negative = inhibition, most hits filed as inhibitors. 360,000 tested, 6.9% active. AID 588342, 2011;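 note: plate controls were vehicle for no effect and reference inhibitor for full effect; nearly all actives have a fitted effect of over 55% in size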
Target sequence (P08659 whole entry, looked up): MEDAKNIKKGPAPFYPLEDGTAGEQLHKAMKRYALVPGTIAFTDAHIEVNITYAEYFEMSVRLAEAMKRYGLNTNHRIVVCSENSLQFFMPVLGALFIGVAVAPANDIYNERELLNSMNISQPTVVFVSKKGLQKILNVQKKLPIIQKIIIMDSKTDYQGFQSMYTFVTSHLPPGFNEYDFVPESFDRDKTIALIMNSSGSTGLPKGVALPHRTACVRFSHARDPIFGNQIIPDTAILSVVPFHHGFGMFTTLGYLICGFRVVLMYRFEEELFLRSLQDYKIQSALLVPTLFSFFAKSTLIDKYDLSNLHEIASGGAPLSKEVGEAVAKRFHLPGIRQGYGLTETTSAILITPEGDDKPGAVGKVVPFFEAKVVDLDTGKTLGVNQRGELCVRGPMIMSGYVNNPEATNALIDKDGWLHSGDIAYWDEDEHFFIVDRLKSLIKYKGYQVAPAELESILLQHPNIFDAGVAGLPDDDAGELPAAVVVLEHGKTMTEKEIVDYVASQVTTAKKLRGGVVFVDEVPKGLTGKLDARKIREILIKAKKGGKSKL
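Purified P. pyralis luciferase, 10 nM final, with Km-level 10 uM D-luciferin and 10 uM ATP in 50 mM Tris acetate pH 7.5, 10 mM Mg acetate, 0.01% Tween-20, 0.05% BSA; 6-point qHTS titration about 60 µM downward; luminescence read.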
ELG1 genotoxic: qHTS screen for small molecules that induce genotoxicity in human embryonic kidney (HEK293T) cells expressing luciferase-tagged ELG1; 330,000 tested, 1.3% active; Potency, µM (series often up to 46 µM), without a hit: at the top dose activity change, positive = activation, usual class: activators; HEK293T ELG1-luciferase reporter, luminescence, 16 h; AID 504466, 2011; note: % of control where 0% means no effect; nearly all actives have a fitted effect of over 60% in size
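Cells (2,000/well) expressing the ELG1-luciferase fusion are dosed by pin tool and kept 16 hr at 37 °C, 5% CO2. Signal comes from ONE-Glo luciferase reagent after 30 min at room temperature.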
Numbers without * were called inactive; ? = inconclusive; . = no result given; [ ] = another dose, or the depositor's remark. Most compounds without a hit are left out; they make up all but 9.2% or so of the library. Calls come from the whole dose curve; as a rule, active = well fitted curve in the direction sought with a large enough effect; inconclusive = small, poorly fitted or top-dose-only effect, or another doubt; inactive = no such curve, though single readings can be large; an effect the other way counts as inactive or inconclusive. Potency is the fitted concentration of half-maximal effect.

SMILES	ELG1 repair inh	Rab9 promoter act	SMN2 splice up	NPC1 prom act	FLuc counter	ELG1 genotoxic
Cc1cc(C)nc(NC(=O)c2ccc([N+](=O)[O-])o2)n1	-9.2%	3.4%	1.8%	-0.2%	5.8%	-2.5%
C/C(=N\NC(=O)c1nn(C)cc1Br)c1ccncc1	14.0%	16.6%	6.9%	9.0%	-23.3%	-1.8%
COc1cccc(-c2nc(NC(C)(C)C)c3ccccc3n2)c1O	?	7.4%	.	0.2%	-3.0%	-7.4%
COCCn1c(=O)[nH]c(=O)c2c1nc(-c1ccc(-c3ccc(Cl)cc3[N+](=O)[O-])o1)n2Cc1ccccc1	13µM*	-1.6%	?	-2.8%	-1.4%	-13.5%
Cc1ccc(-c2cc(C(=O)Nc3ccc(S(=O)(=O)Nc4cc(C)on4)cc3)c3ccccc3n2)c(C)c1	12.5%	3.9%	2.5%	-0.8%	-12.9%	-1.5%
O=C(N/N=C\c1ccc(S(=O)(=O)O)o1)c1ccc2c(c1)OCO2	-1.2%	-4.0%	.	1.7%	?	-1.7%
CCC1Oc2ccc(C)cc2N(CC(=O)N(Cc2ccc3c(c2)OCO3)CC2CCCO2)C1=O (stereo not drawn)	?	-2.0%	-13.3%	-2.7%	2.3%[2.3 µM]	-10.2%
COc1ccccc1CNS(=O)(=O)c1ccc(-n2cnnn2)c(OC)c1	-6.7%	0.2%	.	-0.6%	1.9%	-1.5%
COCCCn1c(-c2cccc(Cl)c2)nc2c1c(=O)[nH]c(=O)n2Cc1ccccc1	?	7.4%	.	-2.5%	1.3%	0.1%
Cc1ccc(NC(=O)c2ccc(OC(=O)COc3ccc(Cl)c(C)c3)cc2)cc1	?	3.55µM*	12.6µM*	2.24µM*	?	?
CN(C)Cc1ccccc1-c1cncnc1NC1CC1	.	.	13.8%	.	.	.
CCN(CC)C(=O)N1CCC(NC(=O)c2ccc(C(C)(C)C)cc2)CC1	20.6µM*	-4.0%	4.6%	-4.9%	1.4%	-7.4%
O=C(NC(=S)Nc1ccccn1)c1ccc([N+](=O)[O-])cc1	?	1µM*	2.82µM*	2µM*	5.36µM*	?
CC(=O)c1ccc(N2CCN(C(=O)Nc3cccc(F)c3)CC2)cc1	?	-3.4%	11.1%	-0.5%	1.8%	-4.5%
Cc1cc(/C=C(/C#N)c2nc3ccccc3[nH]2)c(C)n1-c1cccc([N+](=O)[O-])c1	14.6µM*	5.3%	-17.5%	9.9%	5.36µM*	-1.0%
O=C(Nc1ccc2cn[nH]c2c1)c1ccc(Cl)c(S(=O)(=O)N2CCOCC2)c1	?	18.2%	2.3%	26.5%	?	1.3%
O=C(Nc1ccc(Cl)cc1)c1ccc2ncsc2c1	?	3.55µM*	.	2.82µM*	12µM*	?
COc1ccc(/C=C/C(=O)c2ccccc2O)cc1	?	24.1%	.	18.8%	0.269µM*	16.4µM*
O=C(Nc1nnc(SCCC2OCCO2)s1)C1CC(=O)N(c2ccc(F)cc2)C1 (stereo not drawn)	1.1%	3.4%	.	4.7%	2.4%	1.5%
Cn1cc(Cl)c(-c2n[nH]c(=S)n2C2CCCCC2)n1	-5.6%	-2.2%	-25.8%	0.4%	?	15.3%
O=C(O)c1cc(NN=Nc2cccc([N+](=O)[O-])c2)cc([N+](=O)[O-])c1	-2.0%	-1.9%	.	-4.7%	?	0.8%
Cc1cccc2cn[nH]c12	14.5%	-4.7%	.	-11.6%	0.3%	6.6%
O=C(NN1C(=O)/C(=C/c2ccc(O)c([N+](=O)[O-])c2)SC1=S)c1ccccc1Cl	-18.0%	-0.5%	-21.3%	-0.4%	16.9µM*	-5.9%
COc1ccc(C(=O)Nc2ccc(S(=O)(=O)Nc3onc(C)c3C)cc2)cc1	3.0%	-6.0%	2.8%	-0.5%	21.3µM*	2.9%
Cc1ccc(NCC(=O)N/N=C\C(Br)=C\c2ccccc2)cc1	12.2%	2.7%	8.8%	-2.1%	6.8%	5.3%
SMILES	ELG1 repair inh	Rab9 promoter act	SMN2 splice up	NPC1 prom act	FLuc counter	ELG1 genotoxic
Cc1cc(Cl)c(S(=O)(=O)N/N=C/c2ccc3c(c2)OCO3)c(Cl)c1	?	12.0%	?	15.8%	15.1µM*	5.9%
O=C(/C=C/c1ccc(Cl)cc1Cl)c1ccc[nH]1	?	22.1%	7.3%	12.6%	2.69µM*	?
CCc1cc2c(=O)c(-c3cscn3)coc2cc1O	?	25.5%	21.1%	26.4%	?	13µM*
CC1CCCN(C(=O)c2ccc3c(=O)n(C4CCCC4)c(=S)[nH]c3c2)C1 (stereo not drawn)	?	-28.7%	-70.4%	-19.3%	-11.5%	-6.7%
COc1cc(NC(=O)Cn2cnc3c(SC)nc(N)nc32)cc(OC)c1OC	5.0%	.	.	.	.	?
C=CCn1c(SCC(=O)NC2CCS(=O)(=O)C2)nnc1-c1cc2c(s1)CCC(CC)C2 (stereo not drawn)	?	24.8%	29.2%	20.3%	10.7µM*	10.4%
O=C(COC(=O)c1cc[n+]([O-])cc1)Nc1ccc(Cl)cc1C(F)(F)F	1.4%	-0.3%	.	-0.9%	4.1%	3.3%
COc1ccc(/C=C/c2nnc(NC(=O)C(C)(C)C)s2)cc1	5.8%	19.4%	.	21.8%	8.49µM*	1.5%
Cc1cc(N)n2nc(-c3ccccc3)c(-c3ccccc3)c2n1	?	0.3%	.	-5.5%	-10.5%	5.5%
CC1CN(C(=O)Nc2ccc3c(c2)OCO3)CC(C)O1 (stereo not drawn)	?	26.5%	25.0%	26.6%	16.9µM*	?
COc1ccc(/C=N/NC(=O)c2c(-c3ccccc3)noc2C)cc1	1.2%	-3.9%	4.0%	4.5%	-6.6%	-0.5%
CC(=O)Nc1ccc(CN2CCN(CCc3ccccc3)C(CCO)C2)cc1 (stereo not drawn)	8.6%	0.8%	.	-1.2%	6.3%	-0.6%
O=C(Nc1nc(-c2ccc(Oc3ccccc3)cc2)cs1)C1=COCCO1	?	-1.0%	-61.0%	-5.2%	?	3.9%
Cc1csc(N/N=C/c2ccc(O)c([N+](=O)[O-])c2)n1	?	4.3%	18.0%	2.3%	21.3µM*	?
O=C(c1ccccc1)c1ccc(N2CCN(C(=O)c3cccc(F)c3F)CC2)c(F)c1	-13.3%	3.4%	.	-6.2%	2.4%	-16.2%
CC(C)Oc1ccc(C(=O)/C=C2/C(=O)Nc3ccccc32)cc1	-23.5%	6.1%	.	0.8%	5.36µM*	?
Cc1c(NC(=O)c2cccs2)cccc1C(=O)O	?	?	10.4%	?	15.1µM*	12.1%
COc1ccc(C(=O)Cn2cnc3ccccc3c2=O)cc1	?	3.16µM*	.	?	13.5µM*	?
COc1ccc2nc(-c3ccc(N)cc3)[nH]c2c1	?	24.4%	?	?	3.79µM*	?
Cc1ccc(/C=C/C(=O)CCC(=O)O)cc1	?	?	.	22.0%	6.75µM*	12.9%
